Test [1] addresses ATP-dependent 6-phosphofructokinase (Trypanosoma brucei brucei) (UniProt O15648). As to the kind of experiment: qHTS Validation Assay to Find Inhibitors of T. brucei phosphofructokinase (AID 485368). In outline:
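Luminescent ADP detection measures PFK turnover of fructose-6-phosphate (0.5 mM) with ATP (0.1 mM) at pH 8.0. Reaction runs 45 min at room temperature with 1.25 nM enzyme; inhibitors tested as titrations up to 57 uM.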
(qHTS replaces the single test concentration by a dilution series.)

Test [2] concerns the target Thioredoxin reductase 1, cytoplasmic (Rattus norvegicus) (UniProt O89049). Briefly: qHTS Assay for Substrates of Mammalian Selenoprotein Thioredoxin Reductase 1 (TrxR1) (AID 488772).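 Further: series mostly up to about 57 µM; a drop in NADPH fluorescence below the no-compound background marks a TrxR1 substrate.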 In a few lines:
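In this dual-purpose format, potential substrates are identified from the first fluorescence read after selenite addition, not from the 8-minute delta. Rat enzyme is preincubated with NADPH and then with compound at ~22 deg C.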

Test [3] shares this target. As to the kind of experiment: qHTS Assay for Inhibitors of Mammalian Selenoprotein Thioredoxin Reductase 1 (TrxR1) (AID 488773).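 Further: drop in NADPH fluorescence over an 8 min run after selenite addition; series mostly up to about 57 µM; nearly all actives have a fitted effect of over 40% in size.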 To be noted: Potency: inhibition. In a few lines: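 Inhibition is scored from the loss of NADPH fluorescence between first and last reads of an 8-min kinetic run. Selenite (400 uM) was the substrate, added after 15 min compound preincubation at room temperature.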

Test [4] deals with Flap endonuclease 1 (Homo sapiens) (UniProt P39748). Briefly: qHTS Validation Assay for the Inhibitors of Human Flap endonuclease 1 (FEN1) (AID 488816). In a few lines:
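Enzyme reagent 10 nM; cpds pinned; 15 min RT preinc.; substrate 50 nM final; reads t=0 and 15 min; no-enzyme buffer wells as neg. control; normalized data, 4-parameter Hill fit.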

The target in test [5] is M-phase phosphoprotein 8 (Homo sapiens) (UniProt Q99549). As to the kind of experiment: qHTS Validation Assay for Inhibitors for MPP8 Chromodomain Interactions with Methylated Histone Tails (AID 488949). Further: nearly all actives have a fitted effect of over 55% in size. Further: potency means the concentration at half of the fitted maximal effect. In a few lines:
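Disruption of the preformed MPP8–trimethyl-H3K9 peptide complex (both 50 nM, 30 min, RT) is measured after 30 min compound exposure, using AlphaScreen proximity beads; aurintricarboxylic acid titration serves as plate control.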

Test [6] has as its target Methanococcus maripaludis chaperonin (MmCpn) (UniProt Q6LX38). Briefly: High-Throughput Screening for Modulators of Cytosolic Chaperonin Activity: MmCpn Primary Screen (AID 488978).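 Further: 50 nM MmCpn enzyme hydrolysing 30 µM ATP at 37 °C.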 In outline: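 Measures ATPase turnover of the M. maripaludis chaperonin (50 nM final) against 30 uM ATP over 10 min at 37C, with compound added 5 min beforehand at room temperature. ADP is quantified by HTRF immunodetection.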

Test [7] can be described thus: Quantitative high throughput screen for delayed death inhibitors of the malarial parasite plastid, 96 hour incubation (AID 488745). Further: nearly all actives have a fitted effect of over 70% in size. Further: potency means the concentration at half of the fitted maximal effect. In a few lines:
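Readout is firefly luciferase luminescence from an integrated reporter in P. falciparum; lower signal marks inhibited growth. Cultures at 2% hematocrit and 0.1% parasitemia were treated with compound across two generations (96 h, 37 C, 5% CO2).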

The nature of test [8]: Quantitative high throughput screen for delayed death inhibitors of the malarial parasite plastid, 48 hour incubation (AID 488752). Further: nearly all actives have a fitted effect of over 65% in size. Further: potency means the concentration at half of the fitted maximal effect. In outline: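 First, compound was pinned into RPMI 1640 medium containing 0.5% Albumax. Next, reporter-parasite-infected erythrocytes were added to 2% hematocrit and 0.1% parasitemia. After 48 h at 37 C under 5% CO2, luciferase detection reagent was added and luminescence read.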

Test [9] deals with Transient receptor potential cation channel subfamily V member 1 (Homo sapiens) (UniProt Q8NER1). As to the kind of experiment: HTS Assay for Compounds that Act as Enhancers of the Vanilloid Receptor 1 (AID 488979). In a few lines: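 TRPV1 cells loaded with Fluo-8 calcium dye; compound added and Ca2+ signal (ex 480/em 520 nm) followed 3 min, then capsaicin at EC20 added and read 2 more min to detect enhancement.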
Transient receptor potential cation channel subfamily V member 1 (Homo sapiens), sequence (Q8NER1 whole entry, looked up): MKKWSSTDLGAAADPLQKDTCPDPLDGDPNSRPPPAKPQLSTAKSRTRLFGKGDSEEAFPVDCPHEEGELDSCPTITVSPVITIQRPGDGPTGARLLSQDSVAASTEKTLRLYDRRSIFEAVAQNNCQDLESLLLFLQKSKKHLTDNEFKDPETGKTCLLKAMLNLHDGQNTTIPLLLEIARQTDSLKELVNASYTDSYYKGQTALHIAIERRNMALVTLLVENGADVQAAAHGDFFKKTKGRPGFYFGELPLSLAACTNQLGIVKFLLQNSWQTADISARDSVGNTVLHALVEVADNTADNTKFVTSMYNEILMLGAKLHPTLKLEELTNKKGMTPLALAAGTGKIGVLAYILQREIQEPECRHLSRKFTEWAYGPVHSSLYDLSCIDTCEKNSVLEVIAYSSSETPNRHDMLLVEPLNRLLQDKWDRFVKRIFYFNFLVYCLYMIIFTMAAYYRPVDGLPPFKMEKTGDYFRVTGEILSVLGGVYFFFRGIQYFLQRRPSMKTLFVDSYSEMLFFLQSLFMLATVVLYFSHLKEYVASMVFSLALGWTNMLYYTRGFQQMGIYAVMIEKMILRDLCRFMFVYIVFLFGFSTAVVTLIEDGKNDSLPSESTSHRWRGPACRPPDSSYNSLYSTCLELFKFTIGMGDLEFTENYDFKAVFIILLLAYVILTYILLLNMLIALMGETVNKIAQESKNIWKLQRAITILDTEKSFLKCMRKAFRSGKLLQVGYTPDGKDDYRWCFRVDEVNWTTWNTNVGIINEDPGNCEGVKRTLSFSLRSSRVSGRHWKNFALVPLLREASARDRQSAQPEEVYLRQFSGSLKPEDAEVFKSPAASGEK

For test [10], the target named is Chromobox protein homolog 1 (Homo sapiens) (UniProt P83916). Briefly: qHTS Validation Assay for Inhibitors of HP1-beta Chromodomain Interactions with Methylated Histone Tails (AID 488953). Further: nearly all actives have a fitted effect of over 50% in size. Further: potency means the concentration at half of the fitted maximal effect. In outline: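 Disruption of preformed HP1-beta:H3K9me3 peptide complexes (both 50 nM, PBS pH 7.4 with 0.01% Tween-20) is measured by AlphaScreen after 30 min compound exposure at room temperature, using streptavidin donor and nickel chelate acceptor beads at 10 ug/mL final.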
Chromobox protein homolog 1 (Homo sapiens), sequence (P83916 whole entry, looked up): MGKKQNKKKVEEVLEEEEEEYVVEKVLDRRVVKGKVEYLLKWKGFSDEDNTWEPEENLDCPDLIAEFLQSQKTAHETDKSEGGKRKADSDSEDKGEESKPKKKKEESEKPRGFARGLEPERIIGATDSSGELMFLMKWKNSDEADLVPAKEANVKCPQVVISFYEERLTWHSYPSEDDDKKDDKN

Results filed as inconclusive are left out. Where a structure was tested more than once in an assay, its records may differ in their call. Calls of active or inactive are those of the source. The call rests on the fitted dose curve; in most records, active means well fitted curve in the direction sought with a large enough effect; inconclusive means small, poorly fitted or top-dose-only effect, or another doubt; inactive means no such curve, though single readings can be large; an effect the other way counts as inactive or inconclusive.

Methanococcus maripaludis chaperonin (MmCpn), sequence (Q6LX38 1-543): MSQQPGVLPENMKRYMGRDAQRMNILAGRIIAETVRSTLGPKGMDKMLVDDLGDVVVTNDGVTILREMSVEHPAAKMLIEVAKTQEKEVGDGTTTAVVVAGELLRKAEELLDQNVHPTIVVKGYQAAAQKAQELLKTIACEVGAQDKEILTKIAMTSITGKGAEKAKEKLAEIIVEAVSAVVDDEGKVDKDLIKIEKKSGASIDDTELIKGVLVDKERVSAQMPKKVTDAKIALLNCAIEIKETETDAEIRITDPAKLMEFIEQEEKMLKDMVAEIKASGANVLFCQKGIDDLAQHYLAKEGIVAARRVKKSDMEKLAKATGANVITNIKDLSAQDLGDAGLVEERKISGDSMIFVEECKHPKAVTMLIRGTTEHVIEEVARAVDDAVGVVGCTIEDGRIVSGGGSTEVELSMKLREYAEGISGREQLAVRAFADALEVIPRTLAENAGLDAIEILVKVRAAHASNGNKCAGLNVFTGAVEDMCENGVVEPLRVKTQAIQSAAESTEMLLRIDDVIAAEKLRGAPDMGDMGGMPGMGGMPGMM
M-phase phosphoprotein 8 (Homo sapiens), sequence (Q99549 whole entry, looked up): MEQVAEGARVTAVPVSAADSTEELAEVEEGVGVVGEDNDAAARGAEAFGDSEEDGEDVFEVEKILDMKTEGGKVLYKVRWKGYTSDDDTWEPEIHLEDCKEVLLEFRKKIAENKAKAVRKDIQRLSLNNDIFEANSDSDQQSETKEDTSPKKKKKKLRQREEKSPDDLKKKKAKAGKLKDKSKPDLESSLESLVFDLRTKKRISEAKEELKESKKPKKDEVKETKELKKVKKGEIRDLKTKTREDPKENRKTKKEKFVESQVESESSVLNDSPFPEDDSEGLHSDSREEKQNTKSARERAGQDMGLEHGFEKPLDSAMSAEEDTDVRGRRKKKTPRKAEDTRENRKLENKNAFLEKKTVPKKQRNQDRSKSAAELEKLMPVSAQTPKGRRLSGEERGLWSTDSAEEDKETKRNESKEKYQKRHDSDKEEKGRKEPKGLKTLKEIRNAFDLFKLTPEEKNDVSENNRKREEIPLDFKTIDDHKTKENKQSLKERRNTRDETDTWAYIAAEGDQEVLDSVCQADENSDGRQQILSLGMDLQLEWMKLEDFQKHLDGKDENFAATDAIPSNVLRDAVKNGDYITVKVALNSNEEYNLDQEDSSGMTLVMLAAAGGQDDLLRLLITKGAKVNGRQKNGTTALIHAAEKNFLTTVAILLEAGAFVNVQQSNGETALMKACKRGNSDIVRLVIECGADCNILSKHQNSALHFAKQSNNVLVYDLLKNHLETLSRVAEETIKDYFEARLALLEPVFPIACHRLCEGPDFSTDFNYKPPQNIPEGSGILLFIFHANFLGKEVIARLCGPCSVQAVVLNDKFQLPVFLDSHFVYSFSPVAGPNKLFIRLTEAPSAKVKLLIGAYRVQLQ
Thioredoxin reductase 1, cytoplasmic (Rattus norvegicus), sequence (O89049 whole entry, looked up): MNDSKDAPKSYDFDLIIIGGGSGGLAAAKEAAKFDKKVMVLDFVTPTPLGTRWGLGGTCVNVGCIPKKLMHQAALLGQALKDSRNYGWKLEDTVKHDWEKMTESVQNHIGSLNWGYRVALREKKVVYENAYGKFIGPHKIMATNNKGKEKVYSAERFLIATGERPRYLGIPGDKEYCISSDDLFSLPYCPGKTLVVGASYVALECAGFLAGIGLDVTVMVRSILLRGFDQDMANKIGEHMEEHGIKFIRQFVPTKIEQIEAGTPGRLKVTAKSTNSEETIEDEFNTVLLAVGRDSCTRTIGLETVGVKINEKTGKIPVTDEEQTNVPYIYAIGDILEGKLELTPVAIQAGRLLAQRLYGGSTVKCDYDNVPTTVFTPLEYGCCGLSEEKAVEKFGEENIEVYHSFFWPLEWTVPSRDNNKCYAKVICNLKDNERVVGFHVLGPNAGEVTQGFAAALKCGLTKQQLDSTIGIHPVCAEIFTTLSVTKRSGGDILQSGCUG
Flap endonuclease 1 (Homo sapiens), sequence (P39748 whole entry, looked up): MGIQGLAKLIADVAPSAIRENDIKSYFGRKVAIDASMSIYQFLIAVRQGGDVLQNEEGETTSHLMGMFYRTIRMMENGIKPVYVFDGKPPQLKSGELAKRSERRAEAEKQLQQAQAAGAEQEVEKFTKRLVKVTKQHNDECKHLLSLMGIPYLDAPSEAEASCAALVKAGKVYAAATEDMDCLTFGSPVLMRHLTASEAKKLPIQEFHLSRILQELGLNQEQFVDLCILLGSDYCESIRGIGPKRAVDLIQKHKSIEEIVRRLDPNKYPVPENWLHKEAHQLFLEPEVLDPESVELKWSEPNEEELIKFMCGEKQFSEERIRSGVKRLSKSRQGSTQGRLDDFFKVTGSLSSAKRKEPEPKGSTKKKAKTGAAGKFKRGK
ATP-dependent 6-phosphofructokinase (Trypanosoma brucei brucei), sequence (O15648 whole entry, looked up): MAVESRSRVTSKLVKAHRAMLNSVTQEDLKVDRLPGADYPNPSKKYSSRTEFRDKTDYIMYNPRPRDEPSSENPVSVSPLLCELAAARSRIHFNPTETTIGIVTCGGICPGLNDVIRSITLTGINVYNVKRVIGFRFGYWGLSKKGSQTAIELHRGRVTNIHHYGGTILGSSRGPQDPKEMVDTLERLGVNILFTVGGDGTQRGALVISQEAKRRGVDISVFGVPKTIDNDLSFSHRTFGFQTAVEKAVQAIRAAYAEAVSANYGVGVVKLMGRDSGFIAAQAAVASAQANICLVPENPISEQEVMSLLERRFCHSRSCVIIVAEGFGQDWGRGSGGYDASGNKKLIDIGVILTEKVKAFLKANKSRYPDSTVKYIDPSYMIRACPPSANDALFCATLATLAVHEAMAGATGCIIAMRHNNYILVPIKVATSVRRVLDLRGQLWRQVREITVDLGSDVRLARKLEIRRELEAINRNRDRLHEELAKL

As for `Cc1cc(Cn2cnc3c2C[C@@H](C(=O)O)N(C(=O)C(c2ccccc2)c2ccccc2)C3)ccc1N`, the Potency entry in test [1], in test [3], in test [4] and in [5] was “inactive” throughout. Also, the compound was called inactive in test [2] and in test [6].

For `NCCS(=O)O`, the Potency result in test [7], in test [8], in test [3], in test [4] and in test [5] was “inactive” throughout. In addition, the compound was classed as inactive in [2], in test [6] and in [9].

Consider `Cc1cc2c(cc1Cl)N(C(=O)Nc1ccnc3ccccc13)CC2`, for which the Potency entry in test [7], in [8], in test [3], in test [4], in [5] and in [10] was “inactive” in each case. In addition, the outcome in test [2] and in test [9] was inactive.

In the case of `CCCCS(=N)(=O)CC[C@H](N)C(=O)O` (some centres undefined), the Potency entry in test [7], in test [8], in [3], in test [4], in test [5] and in test [10] was “inactive” each time. The compound was called inactive in test [2], in test [6] and in [9].

`Cn1cc(C(=O)OCC2CCN(CCNS(C)(=O)=O)CC2)c2ccccc21`: the Potency entry in test [7], in test [8], in [3], in [4], in [5] and in test [10] was “inactive” throughout. Moreover, the result in test [2], in [6] and in test [9] was inactive.

For `NC1(C(=O)O)CC1`, the Potency entry in [7], in test [8], in test [3], in test [4] and in test [10] was “inactive” in each case. The compound was classed as inactive in test [2], in test [6] and in test [9].

On to `NC1CCN(O)C1=O` (centres undefined), for which the Potency result in test [7], in [8], in test [3], in test [4], in test [5] and in [10] was “inactive” throughout. In addition, the compound was classed as inactive in [2], in [6] and in [9].

Turning to `CN(C)C(=O)/N=N/C(=O)N(C)C`, the Potency entry in [7], in [8], in [3] and in test [4] was “inactive” in each case. Also, the outcome in test [2], in [6] and in [9] was inactive. For the same compound, the Potency in [5] is 31.6 µM (active) and inactive; in test [10], 20 µM (active).

As for `CC(C)C[C@H](NC(=O)C1OC1C(=O)O)C(=O)NCCCCN=C(N)N` (some centres undefined), the Potency is 2.33 µM (active) in [7], 5.86 µM (active) in test [8] and 0.006 µM (active) in test [10]. For the same compound, the compound was classed as inactive in test [2], in test [6] and in test [9]. For the same compound, the Potency entry in [3], in test [4] and in test [5] was “inactive” throughout.

With `O=C1C2C=CC=CC2=NC(=S)N1CCN1CCC(=C(c2ccc(F)cc2)c2ccc(F)cc2)CC1` (centres undefined), the Potency entry in [7], in [8], in [3] and in test [4] was “inactive” in each case. Also, the compound was classed as inactive in test [2], in [6] and in [9]. Besides, the Potency in [5] is 50.1 µM (active) and inactive.

On to `O=C(O)[C@H]1NCCC[C@H]1C(=O)O`, for which the Potency entry in [7], in test [8], in test [3], in [4], in test [5] and in test [10] was “inactive” throughout. Moreover, the outcome in [2], in test [6] and in test [9] was inactive.

For the compound `CNc1cc(NS(=O)(=O)c2ccc(N)cc2)nc(NC)n1`, the Potency result in test [7], in [8], in [3], in test [4] and in [5] was “inactive” each time. In addition, the compound was called inactive in test [2], in [6] and in [9].

Regarding `Nc1ccc(N2C(=O)c3ccccc3C2=O)c(Cl)c1`, the Potency result in test [7], in test [8], in test [3], in test [4], in test [5] and in [10] was “inactive” throughout. For the same compound, the outcome in [2], in test [6] and in test [9] was inactive.

On to `COc1cccc(OC)c1OCCNCC1CSc2ccccc2O1` (centres undefined), for which the Potency entry in test [7], in [8], in test [3], in [4], in [5] and in [10] was “inactive” throughout. Besides, the outcome in [2], in [6] and in test [9] was inactive.

For `O=C(O)C1=CCCN(CCON=C(c2ccccc2)c2ccccc2)C1`, the Potency entry in test [7], in test [8], in [3], in test [4] and in test [5] was “inactive” throughout. For the same compound, the result in test [2], in [6] and in test [9] was inactive.

For `CC1CCN(CC[C@H]2CCCN2S(=O)(=O)c2cccc(O)c2)CC1`, the Potency entry in test [7], in test [8], in test [3], in test [4], in test [5] and in test [10] was “inactive” in each case. The call in test [2], in test [6] and in [9] was inactive.

`OCC1NCC(O)C(O)C1O` (centres undefined): the Potency result in test [7], in test [8], in test [3], in [4], in [5] and in [10] was “inactive” in each case. In addition, the outcome in [2], in test [6] and in test [9] was inactive.

With `O=c1ccn([C@@H]2O[C@H](COP(=O)(O)OP(=O)(O)O)[C@@H](O)[C@H]2O)c(=O)[nH]1`, the Potency result in test [7], in test [8], in test [3], in [4], in test [5] and in test [10] was “inactive” throughout. The outcome in test [2], in test [6] and in [9] was inactive.

As for `NC(=O)CNCCC(c1ccccc1)c1ccccc1`, the Potency result in test [7], in [8], in test [3], in test [4], in [5] and in [10] was “inactive” in each case. In addition, the compound was called inactive in test [2], in [6] and in [9].

For `O=C(O)C1CCCNC1` (centres undefined), the Potency entry in test [7], in [8], in test [3], in [4], in [5] and in test [10] was “inactive” throughout. For the same compound, the compound was called inactive in test [2], in [6] and in test [9].

As to `CCC(=O)N1CCN(C(=O)c2ccccc2)CC1`, the Potency entry in test [7], in test [8], in test [3], in test [4], in test [5] and in test [10] was “inactive” throughout. Further, the outcome in test [2], in [6] and in [9] was inactive.

Regarding `Cc1cccc(C2CN(C)CCc3c2cc(O)c(O)c3Cl)c1` (centres undefined), in test [7], the Potency was 4.65 µM (active). The Potency result in test [8], in [3], in test [4] and in test [5] was “inactive” in each case. Besides, the outcome in [2], in test [6] and in [9] was inactive.

Take `Cc1ccc([N+](=O)[O-])cc1S(=O)(=O)N(C)C`: the Potency entry in test [7], in [8], in test [3], in [4] and in test [10] was “inactive” throughout. For the same compound, the call in test [2], in [6] and in [9] was inactive.

Regarding `Nc1ncnc2c1ncn2C1CCCC1`, the Potency entry in test [7], in [8], in [3], in [4] and in [10] was “inactive” in each case. The compound was classed as inactive in [2], in [6] and in test [9].

For the origin of these results see PubChem BioAssay (NCATS).
